# In PubChem BioAssay AID2313 (Broad Institute, 2010):
# Screen size: about 22,000 compounds; about 460 (2.1%) were called active. Another 2% or so got no clear call; they are omitted. This is one part of a sample in which actives are shown more often than they occur. A number with no mark means an inactive call.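 The calls were made as follows: active = mean inhibition across valid replicates above about 65% (limit read from the data); inconclusive = mean under the limit, yet half or more replicates past it; inactive = the rest.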
# Assay: Shh-driven Gli reporter inhibition – luminescence, Shh-LIGHT2 cells, Gli-luciferase, primary screen (AID 2313);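 also: pathway switched on by Shh-conditioned medium diluted 1 in 25 in low serum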
# Details: 30 h, stronger effect = higher value
row,SMILES,inhibition
1,CC(C)Nc1nc(Cl)nc(NC(C)C)n1,-55.8%
2,C[C@@H]1O[C@@H](O[C@@H]2C=C3CC[C@@H]4C(C[C@@H](O)[C@]5(C)[C@@H](c6ccc(=O)oc6)CC[C@]45O)[C@@]3(C)CC2)[C@H](O)[C@H](O)[C@H]1O[C@@H]1O[C@H](CO)[C@@H](O)[C@H](O)[C@H]1O (stereo not given in full),-37.6%
3,CC(C)c1c(CN(C)C(C)Cc2ccccc2)n(C)n(-c2ccccc2)c1=O (stereo not given),-38.5%
4,C[C@H]1CCC/C=C/C2C[C@H](O)C[C@H]2[C@H](O)/C=C\C(=O)O1 (stereo not given in full),107% (active)
5,C=CC(C)(C)c1cc2cc3c(cc2oc1=O)O[C@H](C(C)(C)O)C3,-36.2%
6,CCCCCCCCCCCCCC(=O)O[C@@H]1[C@@H](C)[C@@]2(O)[C@@H](C=C(CO)C[C@]3(O)C(=O)C(C)=C[C@@H]23)[C@@H]2C(C)(C)[C@]12OC(C)=O,87% (active)
7,CCCCC/C=C\C/C=C\C/C=C\C/C=C\CCCCCC(=O)NCCO,-36.6%
8,CCCCC/C=C\C/C=C\C/C=C\CCCCCCC(=O)NCCO,-2.94%
9,CN(C)C(=O)Oc1cc(OC(=O)N(C)C)cc(C(O)CNC(C)(C)C)c1 (stereo not given),33.4%
10,O=C(c1ccccc1)C12CN3CN(CN(C3)C1)C2,-5.62%
11,c1ccc2c(c1)[I+]c1ccccc1-2,88.8% (active)
12,CC=C1CN2C3CC1C1(C(=O)OC)C2CC2(c4ccccc4N(C)C32)C1O (stereo not given),11.9%
13,COc1c(C(C)C)cc2c(c1O)[C@@]1(C(=O)O)CCCC(C)(C)C1CC2 (stereo not given in full),-14.7%
14,COC(/C=C/CC/C=C/C(=O)O)C(O)C(C)C(O)/C(C)=C/C(C)C(=O)CCCC1CC(=O)NC(=O)C1 (stereo not given),-22.8%
15,CC(C)[C@@]1(NC(=O)[C@@H]2CC3c4cccc5[nH]cc(c45)C[C@H]3N(C)C2)O[C@@]2(O)[C@@H]3CCCN3C(=O)[C@H](Cc3ccccc3)N2C1=O (stereo not given in full),21.5%
